The campaign covered roughly 1,200 compounds. About 170 (14%) were called active. The rule behind the calls is not given here. Only a sample is shown. Measured potencies and affinities stand elsewhere.
assay: E. coli Tat export inhibitors, dose response, cherry-pick, set 2, plate reader (AID 504941); details: E. coli Tat transport reporter; series mostly up to 38 µM; activity change, negative = inhibition: at the top concentration

Activity change, negative = inhibition, inactive:
COc1ccc(-c2nc(C#N)c(NCC3CCCO3)o2)cc1OC (stereo not drawn) -5.51%
CCNc1nc(OC)nc(Oc2ccc(=O)n(-c3ccccc3)n2)n1 -15.9%
CCCCN(CCCC)C(=O)c1cn(CC)c2cc(N3CCN(C)CC3)c(F)cc2c1=O 282%
CC(C)(C)CC(=O)Nc1ccc(Nc2ccccc2)cc1 2.82%
CC(=O)Nc1cccc(-c2csc(Nc3cc(C)ccn3)n2)c1 -1.58%
Nc1ccc(S(=O)(=O)N2CCCc3ccccc32)cc1 12.9%
NC(=O)c1c(NC(=O)C(=O)N2CCOCC2)sc2c1CCC2 -18.1%
NC(=O)NC(=O)CSc1nc2sc(-c3ccccc3)cc2c(=O)n1-c1ccccc1 -2.99%
CCn1c(CCn2c3ccccc3c3ccccc32)n[nH]c1=S 11.1%
CCc1ccc(NC(=O)Nc2cc(C(=O)NCC3CCCO3)ccc2N2CC3CC(C2)c2cccc(=O)n2C3)cc1 (stereo not drawn) -5.94%
CCCN=C1N(CC)C[C@@H]2[C@@H]3C(=O)N(C)C(=O)[C@@H]3[C@](Cc3ccccc3)(C(=O)OC)N12 -26.9%
CC(NC(=O)Nc1nccs1)(C(F)(F)F)C(F)(F)F 22.2%
COc1ccc(C2C(C#N)=C(N)Oc3c2sc2nc(C)cc(C)c32)cc1 (stereo not drawn) 5.99%
COc1cc2c(cc1NC(=O)COC(=O)[C@@H](NC(=O)c1ccccc1)C(C)C)oc1ccccc12 -4.47%
Cc1cccc2c1cnn2C(=O)CCC(=O)N1CC(C)CC(C)C1 (stereo not drawn) 0.91%
CC(SCC(=O)Nc1ccc(F)cc1)c1nc2ccccc2c(=O)[nH]1 (stereo not drawn) 19.5%
O=C(c1ccco1)N1CCN(C(=O)c2ccc(CS(=O)c3ccc(F)cc3)o2)CC1 (stereo not drawn) -9.83%
Cc1nn2c(COc3ccc(NC(=O)c4ccccc4Cl)cc3)nnc2c2ccccc12 11.3%
O=C(O)c1ccc(N/N=C/c2ccc(-c3ccccc3)cc2)cc1 -7.88%
COc1cccc(CN(C(=O)Cc2c[nH]c3ccccc23)C(C(=O)NC2CCCCC2)c2ccc(C)o2)c1 (stereo not drawn) 0.794%
CCc1cccc(CC)c1NC(=S)NCC(c1cccnc1)N(C)C (stereo not drawn) 23.3%
COc1ccc(-c2ccc(-c3noc(-c4ccccc4OC)n3)c(OC)n2)cc1 32.1%
N#Cc1cccc(C(=O)OCC(=O)NCc2ccco2)c1 26.4%
CCOc1ccc(NC(=O)c2ccc(NC(=O)c3cn4c5c(c(N6CCN(C)CC6)c(F)cc5c3=O)OCC4C)cc2)cc1 (stereo not drawn) 53.8%
O=C(c1ccco1)N1CCCC(c2nc3c(nnn3Cc3ccc(F)cc3)c(=O)[nH]2)C1 (stereo not drawn) -15.7%
CCOC(=O)N1CCC(N(CCN(C)C)C(=S)Nc2ccc(Oc3ccccc3)cc2)CC1 -6.93%
Cc1noc(NS(=O)(=O)c2ccc(NC(=O)c3ccoc3C)cc2)c1C 19.6%
C=CCOc1ccccc1CN1CCC(n2nccc2NC(=O)C2CC2)CC1 -53.1%
O=C(CSc1nccn1Cc1ccccc1)NC1CCCC1 1.77%
O=C(NNC(=S)Nc1cccc(Cl)c1)c1ccccc1OC(F)F 21.6%
COc1ccc(C2CC(=O)Nc3n[nH]c(-c4ccccc4)c32)cc1OC (stereo not drawn) 23.4%
CCc1ccc(N2CC(C(=O)N3CCN(c4ccccn4)CC3)CC2=O)cc1 (stereo not drawn) 23.1%
COc1ccc(-c2nnc(Nc3ccc(CC(N)=O)cc3)c3ccccc23)cc1 -7.23%
Cc1cc(C)n(CCCNC(=O)COc2ccc([N+](=O)[O-])cc2)n1 -36.6%
CCC(=O)NC(c1ccccc1Cl)c1c(O)ccc2ccccc12 (stereo not drawn) 0.404%
COc1ccccc1NS(=O)(=O)c1cc(NC(C)=O)ccc1N1CCCCC1 1.54%
CCn1c2ccc(C)cc2c2nnc(SCCN3CCOCC3)nc21 5%
COC(=O)c1ccc(NC(=O)N2CCC(O)(c3cccnc3)CC2)cc1 9.11%
Cc1ccc(/C=C2/C(=N)N3N=C(CC(=O)N4CCCC4)SC3=NC2=O)o1 15.6%
COC(=O)c1c(NC(=O)CCN2CCOCC2)sc2c1CCCC2 1.23%
COc1ccc(CCN=C(N)NS(=O)(=O)c2cccs2)cc1 -3.98%
COc1cccc(NC(=O)Nc2cnccn2)c1 -11.9%
COc1cc(SC)ccc1C(=O)OCC(=O)NC(=O)NC(C)C -25.9%
O=C(N/C(=C/c1cccc([N+](=O)[O-])c1)C(=O)N1CCOCC1)c1ccc(Br)cc1 14.1%
Cn1cccc1CNCC(O)c1ccccc1 (stereo not drawn) -0.896%
CC(Sc1nnc(-c2ccccc2F)n1C1CC1)C(=O)NCc1ccco1 (stereo not drawn) 20.6%
CC1CCN(c2ccc(C(=O)NCc3ccco3)cc2[N+](=O)[O-])CC1 24%
N#Cc1cccc(Nc2c3c(nc4ccccc24)CCCC3)c1 31%
O=S(=O)(c1cc(Cl)cc(Cl)c1O)N1CCC2(CC1)OCCO2 -7.76%
CS(=O)(=O)c1ccc(Cl)c(NC(=O)COC(=O)CCc2c[nH]c3ccccc23)c1 -2.31%
CCS(=O)(=O)c1ccc(NC(=O)c2ccccc2Cl)c(O)c1 -5.3%
Nc1ccn(CC(=O)N2CCN(c3ccccn3)CC2)c(=O)n1 8.72%
NC(=O)c1ncn([C@@H]2O[C@H](CNCc3cccn3-c3ccncc3)[C@@H](O)[C@H]2O)n1 5.2%
O=C(NCc1ccc2c(c1)OCO2)c1c(O)c2cccc3c2n(c1=O)CCC3 -10.3%
Cc1nc(NC(=O)c2ccco2)sc1-c1csc(Nc2ccc(Cl)cc2)n1 -28.1%
Cc1ccc(SCc2noc(C(=O)NC(C)C)c2C(=O)O)cc1C 22.1%
CCCCNC(=O)NNC(=O)c1ccc(F)cc1 3.97%
O=C(O)C1C(=O)NCC1c1ccccc1 (stereo not drawn) 5.39%
Cc1ccc(C(=O)N/C(=C\c2cn(S(=O)(=O)N(C)C)c3ccccc23)C(=O)NCCCN2CCOCC2)cc1 -3.49%
COc1ccc(Nc2nc(NCCO)nc(OC)n2)cc1 12.2%
CCOC(=O)CC(NC(=O)c1cccc2c1C(=O)N(Cc1cccnc1)C2)c1ccc(OCC)c(OC)c1 (stereo not drawn) 22.5%
OC1(c2ccccc2Cl)NN=C2CCCCCN21 (stereo not drawn) 2.37%
Cc1nc2ccccn2c1/C(O)=C1\C(=O)C(=O)N(CCN(C)C)C1c1ccco1 (stereo not drawn) -13.9%
COc1ccccc1N1C(=NC(=O)CCc2ccccc2)SC2CS(=O)(=O)CC21 (stereo not drawn) 1.05%
COc1ccc(Cc2nnc(NS(=O)(=O)c3ccc(Cl)cc3)s2)cc1OC -17.9%
CCNc1c(NS(=O)(=O)c2ccc(OC)cc2)c(=O)oc2ccccc12 48%
Oc1ccc(/C=N/Nc2ccccc2)cc1 6.32%
CC(C)c1nnc(NC(=O)CCS(=O)(=O)Cc2ccccc2)s1 21.5%
CC(=O)NS(=O)(=O)c1ccc(NC(=O)c2cc(-c3cccs3)nc3ccccc23)cc1 5.92%
O=C(Cn1ccc(C(F)(F)F)n1)Nc1ccc(S(=O)(=O)NCc2ccco2)cc1 11.5%
CCC(C)n1nccc1NC(=O)C(C)Cl (stereo not drawn) -9.12%
O=C(Nc1cccc(-c2nc3cccnc3s2)c1)C1c2ccccc2Oc2ccccc21 21.1%
Nc1cc(OC(=O)c2ccc(F)cc2)nn1S(=O)(=O)c1ccc(F)cc1 -2.53%
CC(C)(C)n1nnnc1C(c1cc2cc3c(cc2[nH]c1=O)OCCO3)N1CCSCC1 (stereo not drawn) 8.61%
Cc1cc(C(C#N)c2ccccc2F)n2ncnc2n1 (stereo not drawn) -3.6%
C=CCc1c(C)nc(C)nc1N/N=C/c1ccc(N(C)C)cc1 3.93%
COc1ccc(S(=O)(=O)N(C)c2ccc(C(=O)N3CCOCC3)cc2)cc1 -2.72%
CCCCOc1ccc(C2CC(=O)N(C)C2=O)cc1 (stereo not drawn) 15.5%
CC[C@H]1OC(=O)[C@H](C)[C@@H](O[C@H]2C[C@@](C)(OC)[C@@H](O)[C@H](C)O2)[C@H](C)[C@@H](O[C@@H]2O[C@H](C)C[C@H](N(C)C)[C@H]2O)[C@](C)(OC)C[C@@H](C)C(=O)[C@H](C)[C@@H](O)[C@]1(C)O 21.8%
NC(=O)c1ccccc1NC(=O)COc1ccc2c(c1)OCO2 -15.4%
CCCN(Cc1ccccc1)C(=S)Nc1ccc(SC(F)F)cc1 -28.4%
c1ccc2c(OCCCN3CCCCCC3)cccc2c1 11.3%
C[C@H](NC(=O)c1nc[nH]c1C(=O)NCc1ccc(CNC(=O)OC(C)(C)C)cc1)c1ccccc1 -35%
CC(C)(C)OC(=O)N[C@@H](Cc1ccccc1)[C@H](O)c1ccco1 -13%
Cc1ccccc1-c1nc(CN2CCC(C(=O)O)CC2)c(C)o1 -19.8%
CC(O/N=C/c1ccc(OC(F)F)cc1)C(=O)Nc1cccc(S(=O)(=O)N2CCOCC2)c1 (stereo not drawn) 10.4%
Fc1ccc(-n2c(-c3ccc4ccccc4n3)n[nH]c2=S)cc1Cl 28.2%
Nc1nc(CN2CCCCC2)cs1 18.1%
CCCn1c2c(c(=N)c3c1CCC3)CCCC2 8.27%
COc1ccc(C2OC(=O)CC2C(=O)NCc2ccc(F)cc2)cc1OC (stereo not drawn) 4.42%
Cc1ccc2oc3c(c(=O)c2c1)C(c1cccs1)N(CCCN(C)C)C3=O (stereo not drawn) -22.4%
CC(=O)N1CCN(c2cc3c(cc2F)c(=O)c(C(=O)O)cn3C2CC2)CC1 408%
CC(C)C[C@@H](CN1CCC[C@@H]1CN1C(=O)C(=O)NC[C@@H]1Cc1ccccc1)N1C[C@H](Cc2ccc(O)cc2)N(CC2CCCCC2)C(=O)C1=O -8.76%
CCCC(=O)c1c[nH]c(C(=O)N2CCOCC2)c1 -22.5%
CCC(=NCCc1ccc(OC)c(OC)c1)C1=C(O)CC(C)(C)CC1=O -14.1%
N#Cc1nc(-c2ccccc2Cl)oc1N1CCN(C(=O)c2ccco2)CC1 -6.45%
O=C(NNc1ncnc2c1cnn2-c1ccccc1)c1cccs1 2.73%
C1=C(CCNc2ncnc3c2cnn3-c2ccccc2)CCCC1 -9.98%
COc1cccc(C(=O)N(CN2CCCC2=O)c2cccc(Cl)c2)c1OC 2.99%
O=C(Nc1ccc(Cl)c(C(F)(F)F)c1)NC1CC2CCCC(C1)N2C1CC1 (stereo not drawn) 16.9%
CCOc1ncccc1C(=O)N(CC)CC(=O)Nc1ccc(NC(C)=O)cc1 9.92%
CCCCN(C)CCn1c(=S)[nH]c2ncccc2c1=O -6.89%
CN(C(=O)COC(=O)c1cccc(S(=O)(=O)N2CCOCC2)c1)C1CCS(=O)(=O)C1 (stereo not drawn) 6.11%

Source: PubChem BioAssay AID504941 (Broad Institute, 2011)
